Active and inactive are the calls of the source. How the source made its calls: active means hit-call score of the fitted dose curve at least 0.9, where 1 is the maximum; inactive means score below 0.9.
How the values were obtained:
[1] = APR_HepG2_CellLoss_72hr: Apredica 72-hour HepG2 Assay for Cell Loss (AID 2282915); details: high-content imaging
In short: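 HepG2 cells were exposed for 72 hr to compounds at 0.39–200 uM (ten concentrations, duplicate) in 0.5% v/v final DMSO. Nuclei were stained with Hoechst 33342 after 3.7% formaldehyde fixation, imaged at 20x, and counted; fits bidirectional versus DMSO.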

[2] = APR_HepG2_P-H2AX_72hr: Apredica 72-hour HepG2 Assay for H2AX Phosphorylation (AID 2282916); details: imaging, actives raise or lower the signal;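 further: phospho-histone H2A.x immunostain intensity per cell marking DNA damage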
In short: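 Human hepatoma HepG2 cells are dosed across ten concentrations (0.39 to 200 uM, 0.5% v/v DMSO) and incubated 72 hr. Phospho-histone H2A.x is then detected by antibody staining alongside c-Jun and Hoechst, and quantified by automated fluorescence imaging.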

[3] = APR_HepG2_MitoMembPot_72hr: Apredica 72-hour HepG2 Assay for Mitochondrial Membrane Potential (AID 2282917); details: imaging, actives raise or lower the signal
In short: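 HepG2 cells exposed 72 h to compounds at 0.39–200 uM (0.5% v/v DMSO, duplicates); MitoTracker Red CMXRos 250 nM loaded 30 min before 3.7% formaldehyde fixation, imaged by HCS fluorescence. Bidirectional fit versus DMSO.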

[4] = APR_HepG2_MitoticArrest_72hr: Apredica 72-hour HepG2 Assay for Mitotic Arrest (AID 2282918); details: high-content imaging, actives raise or lower the signal
In short: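 High-content imaging of fixed human HepG2 cells after 72 h compound exposure (0.39–200 uM, duplicates, 0.5% DMSO); mitotic arrest scored from phospho-histone H3 and nuclear Hoechst staining relative to DMSO.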

[5] = APR_HepG2_MicrotubuleCSK_72hr: Apredica 72-hour HepG2 Assay for Microtubule CSK Stabilty (AID 2282919); details: HepG2 microtubule cytoskeleton, high-content imaging, actives raise or lower the signal
In short: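 Ten-point dosing (0.39–200 uM, 0.5% DMSO) of HepG2 for 72 hr, with taxol as the cytoskeletal positive control. The cells were formaldehyde-fixed and then stained with alpha-tubulin/Cy5 and Hoechst. Imaging at 20x used a −2 um Z offset for tubulin.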

[6] = APR_HepG2_P-H2AX_24hr: Apredica 24-hour HepG2 Assay for H2AX Phosphorylation (AID 2282920); details: high-content imaging, actives raise or lower the signal
In short: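 High-content imaging of phospho-histone H2A.x immunofluorescence, nuclei counterstained with Hoechst 33342, in fixed HepG2 cells. Compounds ran 0.39–200 uM in duplicate for 24 h, final DMSO 0.5%. Signal change fitted both directions against DMSO.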

[7] = APR_HepG2_StressKinase_72hr: Apredica 72-hour HepG2 Assay for Stress Kinase (AID 2282921); details: HepG2 stress kinase (phospho-c-Jun) imaging, actives raise or lower the signal
In short: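 After a 72 h compound treatment spanning 0.39 to 200 uM, formaldehyde-fixed cells are labelled for phosphorylated c-Jun and nuclei, imaged by automated fluorescence microscopy, and activity is fitted in both directions relative to DMSO controls.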

[8] = APR_HepG2_StressKinase_24hr: Apredica 24-hour HepG2 Assay for Stress Kinase (AID 2282922); details: HepG2 stress kinase (phospho-c-Jun) imaging, actives raise or lower the signal
In short: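 After 24 hr compound treatment (up to 200 uM, final DMSO 0.5% v/v), HepG2 cells are fixed and multiplex-labeled; phospho-c-Jun intensity is captured by high-content fluorescence imaging and analyzed relative to DMSO.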

[9] = APR_HepG2_p53Act_72hr: Apredica 72-hour HepG2 Assay for p53 Activation (AID 2282923); details: high-content imaging, actives raise or lower the signal;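 further: average cellular p53 protein immunofluorescence intensity in HepG2 cells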
In short: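 Imaging-based endpoint: after 72 hr compound exposure (up to 200 uM, 0.5% DMSO), fixed and permeabilized monolayers were labelled with anti-p53 antibody and imaged; signal change in either direction was fitted relative to DMSO controls.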

[10] = APR_HepG2_MitoMass_72hr: Apredica 72-hour HepG2 Assay for Mitochondrial Mass (AID 2282924); details: high-content imaging, actives raise or lower the signal;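 further: MitoTracker Red CMXRos stain intensity per cell imaged as mitochondrial mass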
In short: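 Steps: treat HepG2 72 hr (0.39–200 uM, duplicate wells); load MitoTracker Red CMXRos, 250 nM, 30 min; fix with 3.7% formaldehyde, permeabilise with 0.5% Triton X-100; capture images, nuclei via Hoechst 33342; fit bidirectionally against DMSO.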

[11] = APR_HepG2_NuclearSize_72hr: Apredica 72-hour HepG2 Assay for Nuclear Size (AID 2282925); details: high-content imaging, actives raise or lower the signal
In short: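 Compounds (0.39–200 uM, final DMSO 0.5%) were applied to HepG2 for 72 hr. Cells were then formaldehyde-fixed, permeabilized and labelled with Hoechst 33342. Nuclear diameter was quantified from six images per well.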

[12] = ATG_CRE_CIS: Attagene CIS-FACTORIAL HepG2 Assay for human cAMP Responsive Element (CRE) binding protein 3 (AID 2282926); details: HepG2 CRE cis-reporter, Attagene multiplexed mRNA; actives raise or lower the signal
In short: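 Endogenous transcription factor activity read via CRE-regulated reporter transcripts in transfected HepG2 cells. After 24 h exposure, RNA was reverse-transcribed, amplified, fluorescently labelled and sized by capillary electrophoresis; gain or loss fitted against DMSO.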

[13] = target: CCAAT/enhancer-binding protein beta (Homo sapiens) (UniProt P17676); assay: ATG_C_EBP_CIS: Attagene CIS-FACTORIAL HepG2 Assay for human CCAAT/Enhancer Binding Protein (C/EBP) beta (AID 2282927); details: HepG2 Attagene cis-factorial transcription factor reporter; actives raise or lower the signal
In short: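 Following a 24 h incubation with test chemical, transfected HepG2 cells yielded RNA whose reporter transcripts were quantified by RT-PCR and fluorescent capillary electrophoresis, with DMSO serving as baseline for bidirectional fitting.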

[14] = ATG_CMV_CIS: Attagene CIS-FACTORIAL HepG2 Assay for human CMV (Internal Marker) (AID 2282928); details: HepG2 CMV promoter reporter, transcription factor profiling; actives raise or lower the signal;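 further: endpoint acts as a background internal control marker rather than a target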
In short: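 Reporter transcripts from transfected HepG2 cells are isolated after 24 h of chemical dosing, reverse-transcribed and amplified. Fragments labeled with 6-FAM are cut with HpaI and quantified by capillary electrophoresis; DMSO defines baseline.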

[15] = ATG_DR4_LXR_CIS: Attagene CIS-FACTORIAL HepG2 Assay for human Liver X Receptor (LXR), DR4 submotif (AID 2282929); details: HepG2 Attagene DR4 cis-reporter, mRNA transcription; actives raise or lower the signal
In short: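 Fluorescence intensity of labelled reporter cDNA fragments, separated by capillary electrophoresis, gives the signal. HepG2 cells bearing cis-regulated reporter constructs were treated 24 h; activity fitted bidirectionally relative to DMSO negative control.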

[16] = target: Aryl hydrocarbon receptor (Homo sapiens) (UniProt P35869); assay: ATG_Ahr_CIS: Attagene CIS-FACTORIAL HepG2 Assay for human Aryl Hydrocarbon Receptor (Ahr) (AID 2282930); details: HepG2 AhR cis-factorial reporter transcription; actives raise or lower the signal
In short: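 Values derive from bidirectional fitting against DMSO negative control. Underlying signal: cis-element reporter mRNA in transiently transfected HepG2, harvested 24 h post-dose and measured by RT-PCR plus capillary electrophoresis.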

[17] = ATG_AP_1_CIS: Attagene CIS-FACTORIAL HepG2 Assay for human Activator Protein 1 (AP-1) (AID 2282931); details: HepG2 Attagene cis-factorial AP-1 reporter mRNA; actives raise or lower the signal
In short: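 Multiplexed HepG2 reporter assay, 24 h dosing. mRNA induction detected by RT-PCR plus capillary electrophoresis. Activity fitted in both directions against DMSO.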

[18] = ATG_AP_2_CIS: Attagene CIS-FACTORIAL HepG2 Assay for human Activator Protein 2 (AP-2) (AID 2282932); details: HepG2 AP-2 cis-reporter, Attagene transcription factor profiling; actives raise or lower the signal
In short: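 Cells (HepG2) transfected with promoter-driven reporter constructs, treated 24 h. Total RNA reverse-transcribed, reporter cDNA PCR-amplified, FAM-labelled by primer extension, digested, resolved by capillary electrophoresis. Activity fitted both directions versus DMSO.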

[19] = ATG_BRE_CIS: Attagene CIS-FACTORIAL HepG2 Assay for human Bone Morphogenetic Protein (BMP) Response Element (BRE) (AID 2282933); details: HepG2 BMP response element reporter, Attagene transcription factor profiling; actives raise or lower the signal
In short: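 After a 24 h chemical treatment, transiently transfected HepG2 cells were lysed for RNA; reporter transcripts were quantified by fluorescent RT-PCR and capillary electrophoresis, normalised to DMSO.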

Chain of CCAAT/enhancer-binding protein beta (Homo sapiens) (P17676 whole entry, looked up): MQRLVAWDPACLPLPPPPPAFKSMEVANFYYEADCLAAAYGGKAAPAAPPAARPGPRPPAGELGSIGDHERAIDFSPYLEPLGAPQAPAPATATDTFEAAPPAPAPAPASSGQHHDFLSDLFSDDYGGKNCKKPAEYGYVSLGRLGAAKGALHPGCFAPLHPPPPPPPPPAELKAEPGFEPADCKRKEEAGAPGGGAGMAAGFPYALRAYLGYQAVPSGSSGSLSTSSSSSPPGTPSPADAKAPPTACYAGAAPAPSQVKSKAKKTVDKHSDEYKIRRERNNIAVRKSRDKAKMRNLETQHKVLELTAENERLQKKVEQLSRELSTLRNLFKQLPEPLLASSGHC
Chain of Aryl hydrocarbon receptor (Homo sapiens) (P35869 whole entry, looked up): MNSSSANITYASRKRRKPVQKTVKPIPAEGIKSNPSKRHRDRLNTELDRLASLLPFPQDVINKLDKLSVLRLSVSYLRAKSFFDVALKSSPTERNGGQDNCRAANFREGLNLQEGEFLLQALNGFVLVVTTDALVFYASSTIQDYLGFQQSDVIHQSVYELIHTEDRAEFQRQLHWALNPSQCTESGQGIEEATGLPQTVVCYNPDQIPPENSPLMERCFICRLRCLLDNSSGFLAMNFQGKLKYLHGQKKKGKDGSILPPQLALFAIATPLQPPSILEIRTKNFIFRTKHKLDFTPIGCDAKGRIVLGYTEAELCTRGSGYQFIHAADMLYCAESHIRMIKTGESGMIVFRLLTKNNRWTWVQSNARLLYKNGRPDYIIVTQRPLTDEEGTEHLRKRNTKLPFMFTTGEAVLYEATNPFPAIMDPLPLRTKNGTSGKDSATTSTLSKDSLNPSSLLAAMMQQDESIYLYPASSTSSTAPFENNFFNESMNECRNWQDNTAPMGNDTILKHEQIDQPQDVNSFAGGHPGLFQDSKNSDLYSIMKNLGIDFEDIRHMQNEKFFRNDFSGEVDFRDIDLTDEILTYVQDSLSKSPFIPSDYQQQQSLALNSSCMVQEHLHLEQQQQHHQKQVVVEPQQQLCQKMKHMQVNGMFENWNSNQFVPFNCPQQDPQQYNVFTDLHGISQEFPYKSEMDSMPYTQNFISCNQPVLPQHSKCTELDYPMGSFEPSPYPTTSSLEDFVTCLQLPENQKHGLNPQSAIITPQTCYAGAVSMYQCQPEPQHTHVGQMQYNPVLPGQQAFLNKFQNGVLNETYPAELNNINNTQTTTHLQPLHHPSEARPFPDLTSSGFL

SMILES: C=CCOC(=O)C(C)(C)OC(=O)c1cc(-n2c(=O)cc(C(F)(F)F)n(C)c2=O)ccc1Cl
- AC50 [1]: 97.7 µM (active)
- outcome [2]: inactive
- AC50 [3]: 65.2 µM (active)
- AC50 [4]: 90.1 µM (active)
- AC50 [5]: 100 µM (active)
- outcome [6]: inactive
- outcome [7]: inactive
- outcome [8]: inactive
- outcome [9]: inactive
- outcome [10]: inactive
- outcome [11]: inactive
- AC50 [12]: 13.3 µM (active)
- outcome [13]: inactive
- outcome [14]: inactive
- outcome [15]: inactive
- outcome [16]: inactive
- outcome [17]: inactive
- outcome [18]: inactive
- outcome [19]: inactive

SMILES: N#Cc1c(Cl)cccc1Cl
- outcome [1]: inactive
- outcome [2]: inactive
- outcome [3]: inactive
- outcome [4]: inactive
- outcome [5]: inactive
- outcome [6]: inactive
- outcome [7]: inactive
- outcome [8]: inactive
- outcome [9]: inactive
- outcome [10]: inactive
- outcome [11]: inactive
- outcome [12]: inactive
- outcome [13]: inactive
- outcome [14]: inactive
- outcome [15]: inactive
- outcome [16]: inactive
- outcome [17]: inactive
- outcome [18]: inactive
- outcome [19]: inactive

SMILES: COc1cc(Cl)c(OC)cc1Cl
- outcome [1]: inactive
- outcome [2]: inactive
- outcome [3]: inactive
- outcome [4]: inactive
- outcome [5]: inactive
- outcome [6]: inactive
- outcome [7]: inactive
- outcome [8]: inactive
- outcome [9]: inactive
- outcome [10]: inactive
- outcome [11]: inactive
- outcome [12]: inactive
- outcome [13]: inactive
- outcome [14]: inactive
- outcome [15]: inactive
- outcome [16]: inactive
- outcome [17]: inactive
- outcome [18]: inactive
- outcome [19]: inactive

SMILES: CC(C)=CC1C(C(=O)OCc2coc(Cc3ccccc3)c2)C1(C)C (stereo not drawn)
- AC50 [1]: 40.1 µM (active)
- outcome [2]: inactive
- AC50 [3]: 159 µM (active)
- outcome [4]: inactive
- AC50 [5]: 74.2 µM (active)
- outcome [6]: inactive
- outcome [7]: inactive
- outcome [8]: inactive
- outcome [10]: inactive
- outcome [11]: inactive
- AC50 [12]: 13.2 µM (active)
- outcome [13]: inactive
- outcome [14]: inactive
- AC50 [15]: 73.6 µM (active)
- outcome [16]: inactive
- AC50 [17]: 14.3 µM (active)
- outcome [18]: inactive
- AC50 [19]: 15.5 µM (active)

SMILES: CCC(C)n1c(=O)[nH]c(C)c(Br)c1=O (stereo not drawn)
- outcome [1]: inactive
- outcome [2]: inactive
- outcome [3]: inactive
- outcome [4]: inactive
- outcome [5]: inactive
- outcome [6]: inactive
- outcome [7]: inactive
- outcome [8]: inactive
- outcome [9]: inactive
- outcome [10]: inactive
- outcome [11]: inactive
- outcome [12]: inactive
- outcome [13]: inactive
- outcome [14]: inactive
- outcome [15]: inactive
- outcome [16]: inactive
- outcome [17]: inactive
- outcome [18]: inactive
- outcome [19]: inactive

SMILES: CC1(C)CCC(=Cc2ccc(Cl)cc2)C1(O)Cn1cncn1 (stereo not drawn)
- outcome [1]: inactive
- outcome [2]: inactive
- outcome [3]: inactive
- outcome [4]: inactive
- outcome [5]: inactive
- outcome [6]: inactive
- outcome [7]: inactive
- outcome [8]: inactive
- outcome [9]: inactive
- outcome [10]: inactive
- outcome [11]: inactive
- outcome [12]: inactive
- outcome [13]: inactive
- outcome [14]: inactive
- outcome [15]: inactive
- outcome [16]: inactive
- outcome [17]: inactive
- outcome [18]: inactive
- outcome [19]: inactive
